{"source": "the supplement of paper PMC6555819", "data": [{"tested_on": "VDR:RXRa (NR concentration 270 nM, RXRa partner concentration 90 nM)", "assay": "PBM binding z-score (relative to random genomic background probes); higher = stronger binding; sequences stand for … in GC…GCGATTGACAGCGTAGAATGAAGG", "description": "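Protein-binding microarray (Agilent 4x180K custom design, double-stranded 60-nt probes: 5' GC cap, 34-nt variable region, 24-nt constant primer region; full probe sequence given). Purified or IVT nuclear receptor:RXRα heterodimers (3:1 NR:RXRα, mostly 270:90 nM) or homodimers were incubated for 1 h in PBS with 2% milk and no ligand, then detected with Alexa488 antibodies. Fluorescence from o1-orientation probes (~5 replicates averaged) was converted to z-scores against 500 random hg19 background probes. Variable regions are seed direct-repeat (DR0–DR5) sites, all their single-nucleotide variants and half-site ablations.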", "values": [{"sequence": "CGAACTAGGGCAAAGGACAGTGAAAGGCGACGTA", "PBM binding z-score": -0.612}, {"sequence": "TAGCCTAGGTCACGGGCCAGTATACCACGCGAAC", "PBM binding z-score": 2.94}, {"sequence": "CGTCCAAGGTCAAGGTGAGTGAAAGAGACTCGAA", "PBM binding z-score": 4.01}, {"sequence": "CGTCCAAGGTCAGATAGGTCAGTGAATGCCGAGT", "PBM binding z-score": 4.9}, {"sequence": "CGAACTAGGTCACCAGGACAGTGCAGAGGTTGGA", "PBM binding z-score": 2.28}, {"sequence": "TCGAGTAGGTTGCGGGGGCATTCAGGGATGAAGA", "PBM binding z-score": 3.33}, {"sequence": "ACTCGGAGGACAAAGGTCACAGCTACGCCAGTGA", "PBM binding z-score": 4.95}, {"sequence": "GCTGCTAGGTAAGGTTGGTCAGCTAACGGGTACG", "PBM binding z-score": -0.447}, {"sequence": "CGTCTAAGGTCAAAGGTCAGTGAAGAGATGACGG", "PBM binding z-score": 6.78}, {"sequence": "TGGCCTAGGTCATGCGGGCCAGTATAGTGTCGGC", "PBM binding z-score": 2.64}, {"sequence": "ATATGTAGGTTAGGGTCATTCTGAAAGTAGGGAA", "PBM binding z-score": 4.44}, {"sequence": "CGAACTAGGTCAAAGGACCGTGAAAGGCGACGTA", "PBM binding z-score": 1.03}, {"sequence": "AGCTCTAGGTAAAAGTTCAGTGAATCCCGAGGAT", "PBM binding z-score": 0.974}, {"sequence": "TAGCCTAGGTCATGCGGGCCAGTATAGTGTCGGC", "PBM binding z-score": 2.89}, {"sequence": "TCTGCTTGGTCAACGATGGTCAGCTAATCTGCTA", "PBM binding z-score": -0.63}, {"sequence": "CCGAGTAGGTTATGAGGGGGCATTCAGTGCGAAT", "PBM binding z-score": 5.25}, {"sequence": "CGAAGTAGGTCACCAGGACAGTGAAGAGGTTGGA", "PBM binding z-score": 2.07}, {"sequence": "AATACAGGGTCACTTGGCCAGAGTAGGTACGAAT", "PBM binding z-score": 4.36}, {"sequence": "TCATATAGGTGAAAGGTGAAAGTCGGTGTGGTAA", "PBM binding z-score": 2.12}, {"sequence": "CGAACTAGGTCAAAGTACAGTGAAAGGCGACGTA", "PBM binding z-score": 1.84}, {"sequence": "ACTAGTTGGTCAGCTGGGGTCACACACAATTCGG", "PBM binding z-score": 4.93}, {"sequence": "AGTCAAAGTTCACGACGAGGTAACGTAAAGCACG", "PBM binding z-score": 5.05}, {"sequence": "ATCGAAACGTCGACGAGGTGAGTATACACCGTTT", "PBM binding z-score": -0.119}, {"sequence": "CTATGGAGGTTAAGGGGGTCATTCAGTTTGAAAG", "PBM binding z-score": 8.03}, {"sequence": "CCTGCTAGGTCAAGGGTCAGCTAAAGCAGCTCGC", "PBM binding z-score": 4.17}, {"sequence": "ATCGTAAGGTCGTGAGGTGAGTATACAGAAAGGC", "PBM binding z-score": 2.8}, {"sequence": "TGAATGAGGTTTAAGATCAGGGAACGTGGCGTCG", "PBM binding z-score": -0.255}, {"sequence": "ATATGTGGGTTATCGGGTCATTCAGTTTGCGCAT", "PBM binding z-score": 5.21}, {"sequence": "TATACTGGGTCAAAGGCCAGAGTACGAATGTCGA", "PBM binding z-score": 2.38}, {"sequence": "CGAACTAGGTCACCACGACAGTGAAGAGGTTGGA", "PBM binding z-score": 2.04}, {"sequence": "ATCGAAAGGTGGACGAGGTGAGTATACACCGTTT", "PBM binding z-score": 0.85}, {"sequence": "ATCGAAAGGTCGTGAGGTGACTATACAGAAAGGC", "PBM binding z-score": 3.64}, {"sequence": "CGTCCAAGGTCATAGGAGGTCACTGAAGACAGAT", "PBM binding z-score": 7.05}, {"sequence": "CCGAGTAGGTTACGAGGGGGCATCCAGTGCGAAT", "PBM binding z-score": 4.75}, {"sequence": "TCTGCTAGGTCAGGTGGTCAGCTAACGAGCTGCC", "PBM binding z-score": 0.132}, {"sequence": "TCTAGTTGGTGACGGAGGTCACACACGACGGGTA", "PBM binding z-score": 3.98}, {"sequence": "TCTAGTAGGTTACGGGGGCATTCAGGGATGAAGA", "PBM binding z-score": 4.39}, {"sequence": "ACTAGCAGGCCAAGAGTCACTCAAGATTAGTCCG", "PBM binding z-score": -0.367}, {"sequence": "TCGAGTAGCTTACGGGGGCATTCAGGGATGAAGA", "PBM binding z-score": 2.45}, {"sequence": "CCTACTGGGCCATTCAGAGGTCACTGATCATATG", "PBM binding z-score": 3.58}]}]}
